# Screens: PubChem, several laboratories
# Shown are actives, neighbours in structure and some others; about 3.8% of the full set was active somewhere.
# Gli-Sufu antag = antagonists of Gli-Sufu signaling | Sufu-KO-LIGHT fibroblasts, Gli luciferase reporter luminescence | inhibition, % at 5 µM | 340,000 compounds, 0.74% hits | AID 588413;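 active means inhibition above about 55%, limit read from the data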;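 further: 0% = DMSO-treated cells and 100% = wells with medium but no cells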
# Shn3 inh set2 = reduces Shn3 3'UTR luciferase signal in osteoblasts. Clone20 osteoblast Shn3 3'UTR firefly luciferase, 24 h. inhibition, % at 12.5 µM. 360,000 compounds, 0.52% hits;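 active means mean inhibition of at least 75% with every replicate also reaching 75%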;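 further: 0% = median of neutral control wells and 100% = pilot-screen positive control compound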
# 697 NFkB inh = inhibitors of the PMA/ionomycin-induced NF-kB reporter in 697 B cells. AID 435022. inhibition, % at 4 µM. 697 B-cell NF-kB luciferase reporter, 16 h. 330,000 compounds, 0.33% hits; in the data active means inhibition above about 35%
# Jurkat NFkB inh = lowers PMA/ionomycin-induced NF-kB signal in Jurkat cells. 330,000 compounds, 0.53% hits. inhibition, % at 4 µM. AID 435003. PMA/ionomycin-induced NF-kB luciferase reporter, luminescence; in the data active means inhibition above about 50%
# Mdm2 MdmX PPI = human Mdm2/MdmX binding inhibition; AID 485346; 330,000 compounds, 3% hits; SaOS-2 split-luciferase Mdm2/MdmX complementation, luminescence; inhibition, % at 8 µM;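 active means inhibition of at least 50% at 8 µM in the primary screen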
# Mdm2 MdmX conf = confirmation of human Mdm2/MdmX interaction inhibitors. shares compounds with Mdm2 MdmX PPI. inhibition, % at 8 µM. 10,000 compounds, 55% hits. Mdm2-MdmX binding, luminescent assay; in the data active means inhibition above about 40%
# FLuc counter = inhibits full-length luciferase, flagging false Mdm2/MdmX hits; shares compounds with Mdm2 MdmX PPI; SaOS-2 full-length luciferase counterscreen, luminescence; inhibition, % at 8 µM; 6,200 compounds, 77% hits; AID 504607;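 active means mean inhibition at 8 µM reaching about 37%, which flags the compound as non-specific, limit read from the data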;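 further: p53-null SaOS-2 cells with luciferase driven by a doxycycline-inducible promoter; compound on cells about two nights before reading with doxycycline added after day one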
# * marks the source's active call; other numbers are inactive results; x = not tested or not shown.
SMILES,Gli-Sufu antag,Shn3 inh set2,697 NFkB inh,Jurkat NFkB inh,Mdm2 MdmX PPI,Mdm2 MdmX conf,others
COc1cccc(NC(=O)CCNS(=O)(=O)c2cccc3nonc23)c1,-26.0,10.3,16.2,-5.3,-6.5,x,
O=C(CSc1nnnn1Cc1ccccc1)Nc1ccccc1,3.8,19.7,15.9,9.7,0.2,x,
COc1ccccc1Nc1c2ccccc2nc2ccccc12,38.1,44.9,-86.8,22.2,53.5*,48.2*,FLuc counter=69.4*
COc1ccc(/C=c2\s/c(=C(/C#N)C(=O)NCc3ccco3)n(-c3ccccc3)c2=O)cc1,-1.9,0.2,-10.8,4.4,68.1*,-1.3,
CN1/C(=C\C(=O)COC(=O)c2ccco2)C(C)(C)c2ccccc21,11.8,23.9,7.9,5.8,9.7,x,
Cn1cccc1C(=O)NC(=O)COC(=O)c1cc(S(=O)(=O)N2CCCCC2)ccc1Cl,8.0,12.6,22.5,14.2,13.2,x,
Cc1cc(NC(=O)C(C)C)ncc1NC(=O)c1ccccn1,-9.8,-24.3,-28.2,-36.1,-13.2,x,
COc1cccc(CCN2CCC(CNS(=O)(=O)c3cc(-c4cc(C)no4)ccc3OC)CC2)c1,41.5,4.1,-23.6,43.7,50.4*,49.8*,FLuc counter=71.9*
O=C(N/N=C/c1ccc(O)cc1)c1cccc(C(F)(F)F)c1,5.8,-6.2,-8.8,1.9,-14.5,x,
CCN1CCN(CCNC(=O)c2ccc3nc(-c4cccc(C)c4)c(-c4cccc(C)c4)nc3c2)CC1,21.5,5.2,-37.0,0.9,100.2*,59.4*,FLuc counter=16.3
O=C(CN1CCN(C(=O)CNC(=O)c2ccc3c(c2)OCO3)CC1)Nc1cccc(F)c1,-8.6,-7.1,1.0,1.5,17.7,x,
Cc1cccc(Nc2nnc(-c3ccc(N4CCOCC4)c([N+](=O)[O-])c3)c3ccccc23)c1,27.2,20.7,-4.1,11.8,59.5*,37.0,FLuc counter=84.4*
c1ccc(CCCN2CCN(c3ccccc3)CC2)cc1,28.2,8.3,10.1,-3.7,-8.2,x,
Cc1nn(-c2ccccc2)c(N2CCCC2)c1/C=N/NC(=O)c1cc(-c2cccs2)nc2ccccc12,1.4,21.8,0.2,13.3,31.1,x,
O=C(NCCCn1ccnc1)c1ccc(S(=O)(=O)N2CCOCC2)cc1,-1.5,-9.8,0.1,-2.9,1.1,x,
COCc1cccc(-c2csc(C(O)c3ccccc3)n2)c1 (centres undefined),x,7.9,x,x,x,x,
O=C(Nc1ccc(Cl)cc1)c1cccs1,-55.9,8.6,-44.9,-62.2,-27.5,x,
C[C@]12C(=O)N(c3ccccc3)C(=O)N1[C@@H]1c3ccccc3OC[C@@H]1[C@H]2c1ccccc1,-2.2,20.3,15.1,-25.2,8.2,x,
CC(OC(=O)/C=C/c1ccc2ccccc2n1)C(=O)NCc1ccccc1 (centres undefined),-1.7,-5.6,9.8,-5.6,54.1*,29.6,
COc1ccc(-c2sc3cc4c(cc3c2C#CC2(N)CCCCC2)OCO4)cc1,-46.3,-3.6,-29.6,2.4,78.9*,30.2,
CN(C1CCCC1)C1CCN(C(=O)CNC(=O)/C=C/c2ccccc2)CC1,5.7,0.8,1.1,-1.5,-32.2,x,
NS(=O)(=O)c1ccc(NC(=O)COC(=O)Cn2cnc3ccccc3c2=O)cc1,-3.4,-21.3,2.5,-7.9,1.7,x,
Cc1nnnn1/C(=C\c1ccccc1)C(=O)OCC(=O)Nc1ccc(Cl)cc1F,4.1,-12.8,8.1,6.1,67.5*,60.8*,FLuc counter=60.9*
COc1ccc(/C(N)=N/OC(=O)c2ccc(OC)c([N+](=O)[O-])c2)cc1OC,-0.3,-17.5,13.6,-12.3,71.3*,31.3,
CC1CCN(S(=O)(=O)c2ccc(NC(=S)NC(=O)c3ccc(Cl)cc3)cc2)CC1,33.8,36.5,-10.9,13.2,53.5*,36.2,FLuc counter=71.9*
OCCCNc1ncnc2scc(-c3ccc(Cl)cc3)c12,-11.3,32.2,-28.7,-0.9,70.8*,59.8*,FLuc counter=33.2
COc1ccccc1C(O)c1ncc(-c2cccc3ccccc23)[nH]1 (centres undefined),x,-14.2,x,x,x,x,
COc1ccc(NC(=O)c2sc3nc(C)nc(N4CCN(c5ccccn5)CC4)c3c2C)cc1Cl,-6.4,41.0,-17.4,3.8,51.4*,1.6,
O=C(CSc1nnc2ccccn12)NC(=O)c1ccccc1Cl,-2.4,-5.3,7.5,2.9,22.9,x,
